This assay in a line: qHTS profiling of the MIPE4 collection as inhibitors of Plasmodium falciparum (HB3) proliferation (AID 743347). As to conditions: P. falciparum HB3 in erythrocytes, SYBR Green DNA, 72 h; at 28.5 µM (top of the series) unless noted. The source says:
Plasmodium falciparum is a virulent malarial parasite that kills 1-2 million people worldwide each year. Transmitted by mosquitoes, the sporozoite form of the parasite enters the blood stream to infect hepatocytes, where they become merozoites that infect red blood cells (erythrocytes). Within erythrocytes, merozoites begin a […] cycle of growth and division, after which the parasite is released to infect new red blood cells. Gametocytes, which form within erythrocytes as well, circulate in the bloodstream and are ingested by the mosquito, thereby completing the life cycle. To profile malarial isolates for differential chemical responses and to identify inhibitors of malarial growth, an assay that measures P. falciparum growth and replication within erythrocytes was employed. This assay uses a DNA binding fluorescent dye (SYBR Green) to detect parasite DNA following cell lysis. Because mature erythrocytes lack DNA, only Plasmodium-derived DNA is detected.
The SYBR Green viability assay was adapted from a method described previously (Plouffe et al., 2008). For screening 3 ul culture medium was dispensed into 1536 well black clear bottom plates (Aurora Biotechnologies) using a Multidrop Combi (Thermo Fisher Scientific Inc.), 23 nL compounds in DMSO were added by a pin tool (Kalypsys), and 5 ul of erythrocytes infected with P. falciparum (0.3% parasitemia, 2.5% hematocrit final concentration) were added. The plates were incubated at 37 C in a humidified incubator in 5% CO2 for 72 h, and 2 ul lysis buffer (20 mM Tris HCl, 10 mM EDTA, 0.16% saponin, 1.6% triton X, 10X SYBR Green I supplied as 10,000X […] by Invitrogen) was added to each well. The plates were mixed for 25 sec with gentle shaking and incubated overnight at room temperature in the dark. The following morning, fluorescence intensity at 485(14) nm excitation and 535(25) nm emission wavelengths was measured on an EnVision (Perkin Elmer) plate reader. Plate reads were normalized relative to the control inhibitor (0.29 uM artemisinin) and vehicle (DMSO) wells present on each plate and then corrected by an algorithm using vehicle-only control plates at the beginning and end of the compound plate stack.
In general terms: In qHTS, concentration-response curves come from the screen itself.
On to `CNc1nc(Nc2ccc(C(=O)N3CCOCC3)cc2OC)ncc1Cl`, for which the growth, % of control came out at 54.9%.
Compound `C[C@@H]1[C@H](C)CC[C@]2(C(=O)O)CC[C@]3(C)C(=CC[C@@H]4[C@@]5(C)CC[C@H](O)C(C)(C)[C@H]5CC[C@]43C)[C@@H]12` displayed a growth, % of control of 3.02% [at 57.5 µM].
On to `Nc1ccc(-c2ccc3ncc4ccc(=O)n(-c5cccc(C(F)(F)F)c5)c4c3c2)cn1`, for which the growth, % of control worked out at 2.97%.
In the case of `CNC(=O)c1ccc2c(C(=Nc3cccc(CN(C)C)c3)c3ccccc3)c(O)[nH]c2c1` it was 19%; in that of `CCOC(=O)[C@@H](N)CCC(=O)N[C@@H](CSCc1ccccc1)C(=O)N[C@@H](C(=O)OCC)c1ccccc1`, 101%; in that of `CC(C)CN(C[C@@H](O)[C@H](Cc1ccccc1)NC(=O)O[C@H]1CO[C@H]2OCC[C@H]21)S(=O)(=O)c1ccc(N)cc1`, 8.15%.
`C[C@]12C=CC(=O)C=C1CC[C@@H]1[C@@H]2[C@@H](O)C[C@@]2(C)[C@@H]1CC[C@]2(O)C(=O)CO` registered a growth, % of control of 78%.
Take `O=C(O)c1nc(=O)[nH]c(=O)[nH]1`: the growth, % of control is 89.9% [at 9.64 µM].
In the case of `Nc1ncnc2c1c(-c1cccc(OCc3ccccc3)c1)cn2C1CC(CN2CCC2)C1` (stereo not given) it was 12.8%.
Take `Cc1c(-c2cccc3c(CCCOc4cccc5ccccc45)c(C(=O)O)n(Cc4cccnc4)c23)c(COc2ccc(N3CCN([S+](=O)([O-])N(C)C)CC3)cc2)nn1C`: the growth, % of control was 4.06%.
Turning to `CN(C)CCOc1cc(-c2cn[nH]c2)ccc1NC(=O)C1COc2ccccc2O1` (stereo not given), the growth, % of control was found to be 38.6%.
The value for `Oc1ccc(C=Cc2cc(O)cc(O)c2)cc1` was 13%.
Regarding `CC(=O)O[C@]1(C(C)=O)CC[C@H]2[C@@H]3C=C(Cl)C4=CC(=O)[C@@H]5C[C@H]5[C@]4(C)[C@@H]3CC[C@@]21C`, the growth, % of control turned out to be 20.1%.
`Cc1nn(Cc2ccccc2Cl)c(C)c1CN(C)CC(O)COc1ccc(Cl)cc1` (stereo not given) gave a growth, % of control of 7.87%.
For the compound `c1ccc(-c2oc3ncnc(NC[C@@H]4CCCO4)c3c2-c2ccccc2)cc1`, the growth, % of control worked out at 19.8%.
The value for `Cc1ccc(S(=O)(=O)OCC(=O)Nc2ccc(C(=O)O)c(O)c2)cc1` was 75.5%; that for `CCNC(=O)Nc1ccc(Oc2ncnc(N)c2C=NOC)cc1Cl` was 50.6%.
With `CO[C@H]1/C=C\O[C@@]2(C)Oc3c(C)c(O)c4c(O)c(c5c(nc6cc(C)ccn65)c4c3C2=O)NC(=O)C(C)=CC=C[C@H](C)[C@H](O)[C@@H](C)[C@@H](O)[C@@H](C)[C@H](OC(C)=O)[C@H]1C`, the growth, % of control amounted to 5.21%.
The value for `Cc1ccc(NC(=O)c2ccc(CN3CCN(C)CC3)cc2)cc1Nc1nc(-c2cccnc2)cs1` was 4.3%; that for `CN[C@@H]1[C@@H](O)[C@@H](O[C@@H]2[C@@H](O)[C@H](O[C@H]3O[C@H](CN)[C@@H](O)[C@H](O)[C@@H]3O)[C@@H](N)C[C@@H]2NC(=O)[C@@H](O)CN)OC[C@]1(C)O` was 53.1%.
With `O=C(CO)N1CCC(c2[nH]nc(-c3ccc(Cl)cc3)c2-c2ccncn2)CC1`, the growth, % of control stood at 30.6%.
With `Cc1ccc(C(=O)N(CCCN)[C@@H](c2nc3cc(Cl)ccc3c(=O)n2Cc2ccccc2)C(C)C)cc1`, the growth, % of control came out at 6.88%.
`O=C1C(c2c(O)[nH]c3ccccc23)=Nc2ccccc21`: the growth, % of control is 98.4%.
`C[C@@H]1CCO[C@H]2Cn3cc(C(=O)NCc4ccc(F)cc4F)c(=O)c(O)c3C(=O)N12` displayed a growth, % of control of 62.8%.
The compound `CCC(=O)OCC(=O)[C@@]1(OC(=O)CC)[C@@H](C)C[C@@H]2[C@H]3CCC4=CC(=O)C=C[C@]4(C)[C@@]3(F)[C@@H](O)C[C@@]21C` gave a growth, % of control of 48.2%.
The value for `CCCC1OC2C[C@@H]3[C@H]4CCC5=CC(=O)C=C[C@]5(C)[C@H]4C(O)C[C@]3(C)[C@]2(C(=O)CO)O1` (stereo not given in full) was 5.33%; that for `Cc1cc(NC(=O)Nc2ccc(N(C)C)cc2)c2cc(F)cc(F)c2n1` was 10.1%; that for `Cc1cc(CS(=O)(=O)c2ccccc2)cc(OCc2ccc(CN3CCC[C@H]3CO)cc2)c1` was 66.2%.
With `COc1cccc(OC)c1-c1cc(C(=O)NC2(C(=O)O)C3CC4CC(C3)CC2C4)nn1-c1ccnc2cc(Cl)ccc12` (stereo not given), the growth, % of control came out at 7.09%.
Regarding `CN[C@@H]1CN(c2ccc3c(=O)c(C(=O)O)cn(-c4nccs4)c3n2)C[C@@H]1OC`, the growth, % of control came out at 8.57% [at 9.64 µM].
As for `CNC1[C@H](O)C(O[C@@H]2C(O)C(O[C@H]3O[C@H]([C@@H](C)NC)CC[C@H]3N)[C@@H](N)C[C@H]2N)OC[C@]1(C)O` (stereo not given in full), the growth, % of control worked out at 99.6%.
In turn, `CC(NCCc1ccc(O)cc1)C(O)c1ccc(O)cc1` (stereo not given) gave a growth, % of control of 96.6%.
Take `COc1cc(Cl)cn2c(-c3cccc(NC4CNC4)n3)cnc12`: the growth, % of control was 42.7%.
The value for `CN(C(Cc1ccc(OS(=O)(=O)c2cccc3cnccc23)cc1)C(=O)N1CCN(c2ccccc2)CC1)S(=O)(=O)c1cccc2cnccc12` (stereo not given) was 8.15%; that for `OCCn1cc(-c2ccc3c(c2)CCC3=NO)c(-c2ccncc2)n1` was 89.4%.
For `CCOc1ccccc1N=Nc1c(C)[nH]n(-c2nc(-c3ccccc3)cs2)c1=O`, the growth, % of control came to 87.1%.
The compound `CN(C)CCCNC(=O)c1ccc(-c2cc(O)c3ncccc3c2)cc1` had a growth, % of control of 8.59%.
With `CCCCOCCOc1nc(-c2ccc(C(=O)O)c(F)c2)sc1C`, the growth, % of control was 85%.
As to `Cn1cc(-c2ccc3nnc(Sc4ccc5ncccc5c4)n3n2)cn1`, the growth, % of control came to 43.3%.
Turning to `CCC(=O)NCC[C@@H]1CCc2ccc3c(c21)CCO3`, the growth, % of control was 107%.

(Values after PubChem BioAssay (NCATS).)
